The full ranking holds about 16,000 sequences; the median of “e-score” is about -0.044, and the highest 2% start at about 0.38. The sample holds the highest values, similar sequences and a random draw of the others, so the mix is not that of the screen.

The target in the test is T1, GST-NbGlk1(82-244) (Nicotiana benthamiana).
T1 chain: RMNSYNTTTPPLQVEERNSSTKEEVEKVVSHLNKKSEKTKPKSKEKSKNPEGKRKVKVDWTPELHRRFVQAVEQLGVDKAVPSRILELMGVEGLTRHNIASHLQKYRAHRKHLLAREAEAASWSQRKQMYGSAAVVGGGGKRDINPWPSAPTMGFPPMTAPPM
As to the kind of experiment: protein-binding microarray; NbGlk1 is a Golden2-like transcription factor of Nicotiana benthamiana; high values mean tight binding. The conditions noted are these: protein: recombinant; tags: GST (pTH6838); dsDNA, one strand shown.
Take AGTTGGAT: the binding signal worked out at 0.269 ± 0.0791 E-score.

With ATATCGGG, the binding signal came to 0.343 ± 0.0169 E-score.

On to AATCTTCA, for which the binding signal stood at 0.388 ± 0.01 E-score.

In the case of ATTCTGTA, the binding signal turned out to be 0.271 ± 0.104 E-score.

Consider ATAGCAAT, for which the binding signal turned out to be 0.321 ± 0.015 E-score.

With AGGAAATC, the binding signal stood at 0.4891 ± 0.000893 E-score.

Regarding CAGATCGC, the binding signal worked out at 0.417 ± 0.00441 E-score.

As for ATCCACTA, the binding signal was determined as 0.247 ± 0.0967 E-score.

Take ATCCATTG: the binding signal came to 0.253 ± 0.0582 E-score.

AATATTAG: the binding signal is 0.209 ± 0.0412 E-score.

As for ATTCCCTC, the binding signal worked out at 0.372 ± 0.0111 E-score.

For the sequence CAATCTGG, the binding signal amounted to 0.4139 ± 0.000981 E-score.

On to ATTGTGTA, for which the binding signal was determined as 0.249 ± 0.00712 E-score.

Take AATCTACA: the binding signal is 0.401 ± 0.0303 E-score.

Regarding CAATCGGA, the binding signal is 0.227 ± 0.013 E-score.

As for ATAGAGAT, the binding signal is 0.276 ± 0.0241 E-score.

Consider CAATCTAA, for which the binding signal worked out at 0.351 ± 0.0122 E-score.

As for ATTTCGGC, the binding signal was determined as 0.283 ± 0.0422 E-score.

For the sequence ATCTACTA, the binding signal is 0.341 ± 0.0266 E-score.

As for CAGATTTA, the binding signal is 0.276 ± 0.0107 E-score.

On to ACCGCAAT, for which the binding signal was 0.302 ± 0.00387 E-score.

Take CAAATTTC: the binding signal was 0.232 ± 0.00396 E-score.

With ATAGATTG, the binding signal came to 0.327 ± 0.0261 E-score.

Turning to AATAGAAT, the binding signal amounted to 0.2556 ± 0.00204 E-score.

For the sequence ATTCCTTG, the binding signal was 0.228 ± 0.115 E-score.

For the sequence AGGAGATA, the binding signal was 0.228 ± 0.0512 E-score.

With ATAATCCC, the binding signal amounted to 0.212 ± 0.0485 E-score.

Regarding AAAAGATC, the binding signal was 0.301 ± 0.0113 E-score.

Consider ACGAATCG, for which the binding signal was found to be 0.283 ± 0.0452 E-score.

As to AAGATTAT, the binding signal is 0.288 ± 0.039 E-score.

On to ATTACGCG, for which the binding signal was 0.332 ± 0.0406 E-score.

Turning to AAGAGATA, the binding signal was 0.309 ± 0.0135 E-score.

Take CAGATTCC: the binding signal was 0.473 ± 0.0158 E-score.

With AATATCAT, the binding signal stood at 0.282 ± 0.0333 E-score.

For ATGGGAAT, the binding signal was 0.296 ± 0.0441 E-score.

Take AGATATTG: the binding signal amounted to 0.375 ± 0.0495 E-score.

With AATCACGT, the binding signal amounted to 0.304 ± 0.0574 E-score.

As to ATTGTGTG, the binding signal was found to be 0.203 ± 0.0438 E-score.

In the case of ATAATCAA, the binding signal came to 0.216 ± 0.00752 E-score.

Take ATCTAGAC: the binding signal was 0.287 ± 0.00928 E-score.

Turning to ATTACTTA, the binding signal amounted to 0.22 ± 0.00767 E-score.

Consider AATCGCGG, for which the binding signal amounted to 0.317 ± 0.0232 E-score.

As to ATATAAAT, the binding signal turned out to be 0.276 ± 0.0236 E-score.

Take ACCTGGAT: the binding signal was 0.224 ± 0.0187 E-score.

On to AGCAATCG, for which the binding signal was 0.308 ± 0.0291 E-score.

For the sequence AACGGATT, the binding signal turned out to be 0.392 ± 0.0181 E-score.

Consider AATCGAGC, for which the binding signal was 0.207 ± 0.052 E-score.

Turning to ATAATCAC, the binding signal was 0.214 ± 0.0373 E-score.

With ATCTCCTC, the binding signal amounted to 0.296 ± 0.0162 E-score.

As for AGATTGCC, the binding signal stood at 0.4477 ± 0.0014 E-score.

On to ACATGGAT, for which the binding signal is 0.276 ± 0.0921 E-score.

For the sequence ATCCGGAA, the binding signal was determined as 0.332 ± 0.0273 E-score.

For the sequence CAGATACG, the binding signal amounted to 0.391 ± 0.0206 E-score.

Turning to ATATCTTC, the binding signal was found to be 0.412 ± 0.0234 E-score.

With AAATCTTG, the binding signal was 0.4213 ± 0.00314 E-score.

As for ATATGAAA, the binding signal turned out to be 0.266 ± 0.036 E-score.

As for AGACAGAT, the binding signal stood at 0.222 ± 0.0932 E-score.

Regarding ATCCCGAG, the binding signal came to 0.211 ± 0.027 E-score.

For ACGCGAAT, the binding signal is 0.244 ± 0.0302 E-score.

With AGGATTTG, the binding signal worked out at 0.383 ± 0.0174 E-score.

As to ATTTCAGA, the binding signal is 0.265 ± 0.0287 E-score.

For AGATTTGG, the binding signal amounted to 0.394 ± 0.0453 E-score.

With ATTCCACC, the binding signal was 0.235 ± 0.0237 E-score.

With ATATTCTA, the binding signal came to 0.25 ± 0.0067 E-score.

As for ATATCAAC, the binding signal was 0.287 ± 0.0867 E-score.

For the sequence AATCCCCG, the binding signal was 0.362 ± 0.0401 E-score.

For the sequence AATCTGCG, the binding signal worked out at 0.444 ± 0.00526 E-score.

AATCTCAT: the binding signal came out at 0.4204 ± 0.00133 E-score.

In the case of AAGAAATA, the binding signal came out at 0.222 ± 0.0864 E-score.

Take AAGGATCT: the binding signal came to 0.335 ± 0.00404 E-score.

Turning to CAAATCGG, the binding signal came out at 0.252 ± 0.00458 E-score.

Regarding ATGTGATA, the binding signal was determined as 0.231 ± 0.0239 E-score.

For ATTACACG, the binding signal is 0.268 ± 0.0173 E-score.

As to AAATCGGG, the binding signal stood at 0.354 ± 0.0193 E-score.

ATATCACC: the binding signal worked out at 0.277 ± 0.0211 E-score.

AGATCTGA: the binding signal came out at 0.332 ± 0.0671 E-score.

Turning to ATCGTAAT, the binding signal came out at 0.375 ± 0.0645 E-score.

Regarding AGCGAGAT, the binding signal is 0.269 ± 0.0866 E-score.

With AATCTTGT, the binding signal was determined as 0.397 ± 0.0291 E-score.

Regarding ATTTATAA, the binding signal is 0.229 ± 0.0487 E-score.

In the case of ACAAGAGA, the binding signal amounted to 0.277 ± 0.0453 E-score.

Consider AGCGCGAT, for which the binding signal came to 0.325 ± 0.0563 E-score.

In the case of AATCAGAG, the binding signal turned out to be 0.229 ± 0.0948 E-score.

Regarding CAAAATAC, the binding signal worked out at 0.244 ± 0.00367 E-score.

For ATATTTCC, the binding signal is 0.369 ± 0.00928 E-score.

Take ATCATGAT: the binding signal came to 0.205 ± 0.00494 E-score.

With ATCCACAA, the binding signal was found to be 0.29 ± 0.0043 E-score.

As for ATTCTCCC, the binding signal stood at 0.255 ± 0.0215 E-score.

The record behind these values is paper PMC5836133, “The intracellular immune receptor Rx1 regulates the DNA-binding activity of a Golden2-like transcription factor”.
